Compound activity (PubChem)
D2 PAM-1: Beta-Arrestin HTS for Positive Allosteric Modulators of the Human D2 Dopamine Receptor: Potentiators. DiscoveRx D2 beta-arrestin cells, luminescence, 90 min; 100% = 57 uM dopamine signal. potentiation, % (concentration not given with the values). 0.23% of 360,000 active; in the data active = potentiation above about 50%; inconclusive = mostly about 30% to 49%
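PathHunter beta-arrestin assay in DiscoveRx D2 cells. Compounds were added with an EC20 of dopamine (50 nM final) for 90 min at 37 deg C. Luminescence was read 1 h after detection reagent, with 57 uM dopamine as the EC100 control.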
D2 ag-1: HTS Assay for Allosteric Agonists of the Human D2 Dopamine Receptor: Primary Screen for Agonists | D(2) dopamine receptor (Homo sapiens), P14416 | HEK293 T-REx D2 cells, calcium flux agonist mode | activation, % at 2 µM | 0.53% of 340,000 active | AID 485358, 2010;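 active = activation over 3 SD above normal in the single-dose calcium agonist read, cut at about 30% in these data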
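Agonism scored from kinetic calcium signal (1 read/sec, 180 s) following compound pin transfer, after a 10 s baseline. Cells: HEK293 Trex line expressing inducible D2 receptor coupled to calcium, dye-loaded after overnight culture at 30 C.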
D2 ag-2: Beta-Arrestin HTS for Positive Allosteric Modulators of the Human D2 Dopamine Receptor: Agonists | D(2) dopamine receptor (Homo sapiens), P14416 | DiscoveRx PathHunter D2 beta-arrestin, luminescence, 90 min; 100% = 57 uM dopamine signal | activation, % (no concentration beside the values) | 0.084% of 360,000 active | AID 624465, 2012; in the data active = activation above about 40%; inconclusive = between about 15% and that limit
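DiscoveRx PathHunter D2 beta-arrestin cells (2,100/well) attached overnight, then compound-stimulated 90 min at 37 C in HBSS/10 mM HEPES/0.1% Tween-20 buffer; beta-galactosidase complementation read by luminescence after 1 h at ambient temperature. Dopamine 57 uM final (EC100) as control.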
D2 antag: HTS Assay for Allosteric Antagonists of the Human D2 Dopamine Receptor: Primary Screen for Antagonists; AID 485344, 2010; HEK293 TREx D2 cells, calcium flux, dopamine EC80; 2% of 340,000 active; D(2) dopamine receptor (Homo sapiens), P14416; inhibition, % at 10 µM; in the data active = inhibition above about 30%; inactive = below that, where a call was filed
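Tetracycline-induced HEK293 TREx cells expressing D2 receptor forced-coupled to calcium signalling, loaded with no-wash calcium dye. Compounds added and calcium flux read 180 s, then dopamine added at EC80 and read a further 180 s.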
D2 PAM-2: HTS Assay for Positive Allosteric Modulators of the Human D2 Dopamine Receptor: Primary Screen for Potentiators; D(2) dopamine receptor (Homo sapiens), P14416; HEK293 T-REx D2, calcium flux, EC20 dopamine potentiation; potentiation, % at 10 µM; 0.34% of 340,000 active;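 active = potentiation over 3 SD above the plate norm, cut at about 30% in these data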
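Cells plated with tetracycline inducer and held overnight at 30 C; calcium dye loaded 30–90 min at room temperature; baseline taken, compound added and read 180 s; EC20 dopamine then added and read 180 s.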
D3 arrestin ag: qHTS of D3 Dopamine Receptor Agonist: D3 Dopamine Receptor B-arrestin Agonist Confirmatory Assay | DiscoveRx D3 beta-arrestin cells, luminescence, 90 min | shares compounds with D2 ag-1 | Potency, µM (top dose mostly 76.9 µM), hits mostly activators | 4% of 2,300 active; note: nearly all actives have a fitted effect of over 70% in size
Target sequence (P35462 whole entry, looked up): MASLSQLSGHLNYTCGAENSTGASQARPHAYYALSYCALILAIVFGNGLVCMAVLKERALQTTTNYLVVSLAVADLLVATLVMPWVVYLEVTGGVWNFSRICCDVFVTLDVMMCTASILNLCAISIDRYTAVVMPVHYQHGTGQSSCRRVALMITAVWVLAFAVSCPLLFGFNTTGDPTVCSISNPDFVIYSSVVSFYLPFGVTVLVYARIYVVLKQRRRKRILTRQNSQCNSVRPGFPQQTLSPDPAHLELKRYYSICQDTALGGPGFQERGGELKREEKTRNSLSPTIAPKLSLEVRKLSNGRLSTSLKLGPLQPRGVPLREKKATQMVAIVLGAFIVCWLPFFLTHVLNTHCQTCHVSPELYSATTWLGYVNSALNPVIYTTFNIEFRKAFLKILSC
D2 ag-3: qHTS of D3 Dopamine Receptor Agonist: D2 Dopamine Receptor B-arrestin Agonist Counterscreen | shares compounds with D2 ag-1 | DiscoveRx PathHunter D2 beta-arrestin, luminescence, 90 min; response scale: percent relative to full dopamine signal | Potency, µM (highest dose often 76.9 µM), hits mostly activators | 5.9% of 2,300 active; note: nearly all actives have a fitted effect of over 70% in size
Of the large screens only hits and unclear results are named; the others gave an inactive call (follow-up assays come after a bar, where shown). A selection: hits, their analogues and other compounds. The true share with any hit is near 2.4%. Unless noted, calls come from the whole dose curve; as a rule, active = well fitted activation curve with a large enough effect; inconclusive = small, poorly fitted or top-dose-only effect; inactive = flat fitted curve, though single readings scatter.

Cc1ccc(NC(=S)N2CCCC(c3nc4ccccc4[nH]3)C2)cc1 (configuration not stated)	none (no result: D2 ag-1, D2 antag, D2 PAM-2)
CCOc1ccc(CC(=NCCc2ccccc2)C2=C(O)CC(C)(C)CC2=O)cc1OCC	D2 ag-1 47.2 | D3 arrestin ag inactive | D2 ag-3 inactive
Cc1ccc(C)c(OCC(=O)NNC(=O)CCN2CCN(c3ccccc3)CC2)c1	D2 ag-1 78, D2 antag 80 | D3 arrestin ag inactive | D2 ag-3 inconclusive
Cc1cccc(C)c1NC(=S)NCCc1ccc(O)c(O)c1	D2 ag-1 57.5, D2 antag 67.3 | D3 arrestin ag inactive | D2 ag-3 inconclusive
O=C(c1ccco1)N1CCN(Cc2ccc(Br)cc2)CC1	D2 PAM-1 inconclusive, D2 ag-1 78.7, D2 ag-2 57.5, D2 antag 79.7 | D3 arrestin ag inconclusive | D2 ag-3 15.8µM
O=C(c1ccsc1)N1CCCC(N2CCN(c3cccc(Cl)c3)CC2)C1 (configuration not stated)	none
CCOC(=O)N1CCN(C(=O)C2CCCN(S(=O)(=O)c3ccccc3)C2)CC1 (configuration not stated)	none
CC(NCc1ccccc1)C1COc2ccccc2O1 (configuration not stated)	D2 ag-1 37.7 | D3 arrestin ag inactive | D2 ag-3 inactive
Cc1ccccc1OCc1nc2ccccc2[nH]1	none
O=C(c1[nH]c(C(F)(F)F)nc1-c1ccccc1)N1CCCN(Cc2ccc(F)cc2)CC1	none (no result: D2 ag-1, D2 antag, D2 PAM-2)
COC(=O)c1ccc(C(=O)N2CCCC(N3CCN(c4ccccc4)CC3)C2)nc1 (configuration not stated)	D2 ag-1 42.9 | D3 arrestin ag inactive | D2 ag-3 inactive
O=C(C1CCCO1)N1CCN(S(=O)(=O)c2ccccc2)CC1 (configuration not stated)	none
Cc1onc(-c2c(Cl)cccc2Cl)c1C(=O)N1CCc2ccccc2C1	D2 ag-1 72 | D3 arrestin ag inactive | D2 ag-3 inactive
Cc1ccc(C)c(OCCn2c(=O)c3c(ncn3C3CCCC3)n(Cc3ccccc3)c2=O)c1	none
Cc1ccc(NC(=O)c2cnc(SCC(=O)Nc3cc(C)on3)n(C)c2=O)cc1	none (no result: D2 PAM-1, D2 ag-1, D2 ag-2, D2 antag)
CCN(CC(=O)NCc1ccc(F)cc1)C(=O)/C=C/c1ccc(OC)cc1	none
COc1ccc(NC(=O)N2CCCC(CCC(=O)N(C)CCc3ccccn3)C2)cc1 (configuration not stated)	none
Fc1ccc(F)c(CN2CCN(c3ncccn3)CC2)c1	D2 PAM-1 64, D2 ag-1 64, D2 ag-2 78, D2 antag 79 | D3 arrestin ag inconclusive | D2 ag-3 3.2µM
CC(C)(C)OC(=O)N1CCN(C(=O)c2[nH]cnc2C(=O)NCc2ccccc2)CC1	none | D3 arrestin ag inactive | D2 ag-3 inactive
CN(C)/C=C1\C(=O)N(c2ccc(Oc3ccccc3)cc2)CS1=O (configuration not stated)	none
CCOC(=O)C1CCCN(C2CCN(Cc3nc(-c4ccccc4)no3)CC2)C1 (configuration not stated)	D2 ag-1 52 | D3 arrestin ag inactive | D2 ag-3 inactive
CCN(CC(=O)Nc1c(F)cccc1F)C(=O)Cc1c(C)nc2ccccc2c1C	none
Cc1cc(C(=O)NC2=NCCS2)c2ccccc2n1	none
Cc1c(-c2ccccc2)nc2ccccc2c1C(=O)OCC(=O)Nc1ncc(C(F)(F)F)cc1Cl	D2 antag 30 | D3 arrestin ag inactive | D2 ag-3 inactive
